Experimental findings from PubChem BioAssay (Tox21) are described below.

Assay [1] in a line: Nuclear factor erythroid 2-related factor 2/antioxidant responsive element (Nrf2/ARE) small molecule agonists: qHTS cell viability counter screen in human keratinocytes (AID 1919968; active means well fitted curve in the direction sought with a large enough effect in the repeat runs; an effect the other way counts as inactive or inconclusive; further: nearly all actives have a fitted effect of over 55% in size). Summed up: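 Fluorescence read-out from CellTiter-Fluor after 1 h at 37 C. Wells held HaCaT-derived ARE-luciferase reporter cells (1,500/well) treated 23 h with DMSO-dissolved compounds. Run in the same wells as the luciferase agonist read.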
On the technique in general: In qHTS, concentration-response curves come from the screen itself.

Assay [2] can be described thus: Nuclear factor erythroid 2-related factor 2/antioxidant responsive element (Nrf2/ARE) small molecule agonists: luciferase reporter gene qHTS assay in human keratinocytes (AID 1919969; further: nearly all actives have a fitted effect of over 35% in size). (A reporter such as luciferase makes a cellular process visible.)
Assay [3] concerns the target Gonadotropin-releasing hormone receptor (Homo sapiens) (UniProt P30968). The assay can be described thus: Human gonadotropin-releasing hormone receptor (GnRHR) small molecule agonists, calcium flux assay in GnRHR-HEK293 cells (AID 1920063). Further: nearly all actives have a fitted effect of over 35% in size. The gist of the method:
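Calcium-dye fluorescence, Ex/Em=480/540, recorded every 1 sec over 3 min after compound addition to GnRHR-HEK293 cells. Cells had been seeded 18 hours earlier and dye-loaded for 1 hour at 37 C. Fifteen concentrations, triplicates.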
Background: Calcium assays in cells follow changes in intracellular calcium, usually with a dye or a luminescent sensor.

Assay [4] has as its target KiSS-1 receptor (Homo sapiens) (UniProt Q969F8). The assay can be described thus: Human kisspeptin (KISS1R) small molecule agonists, calcium flux assay in KISS1R-HEK293 cells (AID 1920064; active means well fitted curve in the direction sought with a large enough effect in the repeat runs; an effect the other way counts as inactive or inconclusive). Summed up: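 Calcium flux read-out: kinetic fluorescence at Ex/Em=480/540, 1 s intervals over 3 min, after pin-tool compound addition to dye-loaded KISS1R-HEK293 cells. Fifteen concentrations, triplicates.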

The nature of assay [5]: G protein-coupled receptor (GPCR) small molecule agonists, calcium flux assay: HEK293 wild type cell line counter screen (AID 1920065). Summed up:
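Agonist mode; 18 h seeding at 37 C, 1 h dye load at 37 C; compounds pinned from DMSO, ATP as positive control; kinetic fluorescence 480/540 nm, 3 min, 1 s reads; 15 concentrations, triplicate.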

Assay [6] in a line: p53 small molecule agonists, cell-based qHTS assay with rat liver microsomes (AID 1963578). Summed up:
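Fluorescence from a beta-lactamase reporter under a p53 response element was measured after cells had been incubated 16 h at 37 C with test compound and rat liver microsomes plus NADPH (0.5 mg/mL final each).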

Assay [7] is described as follows: p53 small molecule agonists, cell-based qHTS assay with human liver microsomes: qHTS cell viability counter screen (AID 1963579). Further: nearly all actives have a fitted effect of over 45% in size. The gist of the method:
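Seed p53RE-bla cells at 4,000 per well; incubate 5 h at 37 C; add compound, human liver microsomes and NADPH; incubate 16 h at 37 C; add CellTiter-Glo; after 30 min at room temperature, read luminescence.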

A short description of assay [8]: p53 small molecule agonists, cell-based qHTS assay with rat liver microsomes: qHTS cell viability counter screen (AID 1963580). Further: nearly all actives have a fitted effect of over 45% in size. The gist of the method:
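Cytotoxicity counter screen: intracellular ATP measured by CellTiter-Glo luminescence in the same wells as the beta-lactamase reporter read, on HCT-116 p53RE-bla cells exposed 16 h at 37 C to compounds with rat liver microsomes and NADPH, each 0.5 mg/mL final.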

A short description of assay [9]: p53 small molecule agonists, cell-based qHTS assay: qHTS cell viability counter screen (AID 1963581). Further: nearly all actives have a fitted effect of over 45% in size. The gist of the method:
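Cytotoxicity read-out: ATP-based luminescence (CellTiter-Glo, 30 min RT) measured in the same wells as the p53 reporter assay, HCT-116 p53RE-bla cells, 16 h compound exposure at 37 C.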

Assay [10] addresses 5-hydroxytryptamine receptor 2A (Homo sapiens) (UniProt P28223). The assay can be described thus: 5-hydroxytryptamine receptor 2A (HTR2A) small molecule antagonists, cell-based qHTS assay (AID 1963586). Further: nearly all actives have a fitted effect of over 45% in size. Further: potency means the concentration at half of the fitted maximal effect. Summed up: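 CHO cells stably expressing human HTR2A were plated for 18 h at 37 C, then loaded with calcium dye for 1 h. Compounds were preincubated 5 min at room temperature before DOI (4 nM solution) was added. Kinetic fluorescence was read for 3 min.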

The target is the same in assay [11]. The assay can be described thus: 5-hydroxytryptamine receptor 2A (HTR2A) small molecule agonists, cell-based qHTS assay (AID 1963587). Further: nearly all actives have a fitted effect of over 30% in size. The gist of the method:
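CHO cells stably expressing human HTR2A, plated 18 h, loaded with calcium dye 1 h at 37 C. Agonist mode: compounds added and intracellular calcium fluorescence recorded kinetically for 2 min at 1 sec intervals.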

In assay [12] the target is Muscarinic acetylcholine receptor M1 (Homo sapiens) (UniProt P11229). The experiment in a line: Cholinergic receptor muscarinic 1 (CHRM1) small molecule antagonists, cell-based qHTS assay (AID 1963588). Further: nearly all actives have a fitted effect of over 40% in size. Further: potency means the concentration at half of the fitted maximal effect. The gist of the method:
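Compounds were tested at 15 concentrations in three independent runs. Dye-loaded CHRM1-CHO cells were exposed 5 min at room temperature before stimulation by acetylcholine added at 50nM. Intracellular calcium was read kinetically on FDSS for 3 min.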

Assay [13] has the same target. The assay can be described thus: Cholinergic receptor muscarinic 1 (CHRM1) small molecule agonists, cell-based qHTS assay (AID 1963589). Further: nearly all actives have a fitted effect of over 35% in size. Summed up: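 Calcium flux read-out: kinetic fluorescence at 1 sec intervals after pin-tool compound addition to dye-loaded CHRM1-CHO cells (human M1). Agonist mode; 15 concentrations tested in triplicate independent runs.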
Assay [14] in a line: cAMP Responsive Elements (CRE) small molecule antagonists, cell-based qHTS assay (AID 1963591; active means well fitted inhibition curve with a large enough effect in the signal ratio in the repeat runs, not every such curve was filed as active; the % refers to the signal ratio). Summed up:
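HEK293T CRE-bla; 18 h preincubation; compound pin-transfer; NKH477 0.25 uM final, 3 h, 37 C; LiveBLAzer FRET substrate 2 h RT.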

Assay [15] has as its target Beta-2 adrenergic receptor (Homo sapiens) (UniProt P07550). The assay can be described thus: Adrenergic beta2 receptor (ADRB2) small molecule antagonists, cell-based qHTS assay (AID 1963592). Further: series mostly up to about 92 µM; nearly all actives have a fitted effect of over 50% in size. The gist of the method: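 Assay format: CHO-ADRB2 cells, 18-20hr seeding at 37C/5% CO2, then compound plus 1nM isoproterenol agonist mix for 0.5hr RT. Homogeneous time-resolved fluorescence cAMP detection after 1hr, expressed as 665/615 nm ratio.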

For assay [16], the target named is D(2) dopamine receptor (Homo sapiens) (UniProt P14416). The assay can be described thus: Dopamine D2 receptor (DRD2) small molecule agonists, cell-based qHTS assay (AID 1963594). Further: nearly all actives have a fitted effect of over 35% in size. The gist of the method:
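HEK293 cells stably expressing human DRD2, pre-treated with PDE inhibitor Ro20-1724 (0.1 mM final) and compound 10 min at room temperature, then stimulated with NKH477 (200nM […]) for 30 min. cAMP read by HTRF (665/620 nm).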

Assay [17] shares this target. The assay can be described thus: Dopamine D2 receptor (DRD2) small molecule antagonists, cell-based qHTS assay (AID 1963595; active means well fitted inhibition curve with a large enough effect in the signal ratio in the repeat runs, with a control signal flat; the % refers to the signal ratio; further: potency means the concentration at half of the fitted maximal effect). Summed up: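 Stable D2 receptor HEK293 line, 24 h after seeding. Compound preincubated 10 min, then quinpirole (12 nM) with forskolin analogue NKH477 (200 nM), 30 min, room temperature. Detection by time-resolved FRET of cAMP.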
Assay [18] can be described thus: p53 small molecule agonists, cell-based qHTS assay (AID 1963582; active means well fitted activation curve with a large enough effect in the signal ratio in the repeat runs, not every such curve was filed as active; the % refers to the signal ratio). The gist of the method:
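Fluorescence intensity read-out of a beta-lactamase reporter under a p53 response element. Cells were exposed to DMSO-dissolved compounds for 16 h at 37 C, then developed with FRET substrate for 2 h at RT.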

A short description of assay [19]: cAMP Responsive Elements (CRE) small molecule agonists, cell-based qHTS assay (AID 1963590). Summed up:
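Beta-lactamase reporter readout: LiveBLAzer B/G FRET substrate, 2 h at room temperature, added after 3 h compound treatment of CRE-bla HEK 293T cells at 37 C/5% CO2.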

Values without a mark were called inactive. Inconclusive results are not listed. Active and inactive are the calls of the source. Unless noted, the call rests on the fitted dose curve.
On the % scale 0 is the no-effect control and ±100 the full control effect.

Sequence of KiSS-1 receptor (Homo sapiens) (Q969F8 whole entry, looked up): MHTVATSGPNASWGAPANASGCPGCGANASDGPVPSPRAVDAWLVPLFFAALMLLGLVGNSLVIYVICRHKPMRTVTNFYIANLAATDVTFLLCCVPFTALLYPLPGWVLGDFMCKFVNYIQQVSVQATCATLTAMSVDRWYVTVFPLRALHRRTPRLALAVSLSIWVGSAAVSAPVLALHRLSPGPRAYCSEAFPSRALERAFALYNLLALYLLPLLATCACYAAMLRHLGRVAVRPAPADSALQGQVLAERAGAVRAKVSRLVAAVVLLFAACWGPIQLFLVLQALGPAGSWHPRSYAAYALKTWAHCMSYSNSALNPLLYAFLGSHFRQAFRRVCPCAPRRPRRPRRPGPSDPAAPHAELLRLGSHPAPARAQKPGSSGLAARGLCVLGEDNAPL
Sequence of 5-hydroxytryptamine receptor 2A (Homo sapiens) (P28223 whole entry, looked up): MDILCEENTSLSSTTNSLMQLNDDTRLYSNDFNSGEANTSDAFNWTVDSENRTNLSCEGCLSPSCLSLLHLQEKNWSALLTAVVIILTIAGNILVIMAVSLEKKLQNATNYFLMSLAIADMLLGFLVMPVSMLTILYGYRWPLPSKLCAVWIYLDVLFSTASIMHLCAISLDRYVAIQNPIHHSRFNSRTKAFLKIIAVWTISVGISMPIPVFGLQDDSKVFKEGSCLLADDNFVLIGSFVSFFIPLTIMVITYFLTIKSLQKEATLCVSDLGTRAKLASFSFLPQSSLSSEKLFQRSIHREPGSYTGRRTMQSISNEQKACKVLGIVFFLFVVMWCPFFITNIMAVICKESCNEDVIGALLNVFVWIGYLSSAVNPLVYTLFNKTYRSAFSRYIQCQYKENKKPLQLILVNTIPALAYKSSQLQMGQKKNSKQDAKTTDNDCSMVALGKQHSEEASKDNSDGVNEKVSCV
Sequence of D(2) dopamine receptor (Homo sapiens) (P14416 whole entry, looked up): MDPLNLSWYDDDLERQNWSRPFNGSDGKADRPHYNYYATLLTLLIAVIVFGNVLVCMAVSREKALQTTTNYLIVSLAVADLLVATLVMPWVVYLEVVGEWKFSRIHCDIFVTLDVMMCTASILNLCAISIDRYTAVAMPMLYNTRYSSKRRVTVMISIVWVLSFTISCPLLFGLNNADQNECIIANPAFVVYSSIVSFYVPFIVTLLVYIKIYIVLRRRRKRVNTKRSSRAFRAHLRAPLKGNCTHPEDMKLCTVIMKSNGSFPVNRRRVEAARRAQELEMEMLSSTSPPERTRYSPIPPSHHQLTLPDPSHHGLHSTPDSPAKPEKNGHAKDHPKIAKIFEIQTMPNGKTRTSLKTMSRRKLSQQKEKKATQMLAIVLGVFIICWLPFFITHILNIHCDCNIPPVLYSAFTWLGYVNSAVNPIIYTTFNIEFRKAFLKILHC
Sequence of Muscarinic acetylcholine receptor M1 (Homo sapiens) (P11229 whole entry, looked up): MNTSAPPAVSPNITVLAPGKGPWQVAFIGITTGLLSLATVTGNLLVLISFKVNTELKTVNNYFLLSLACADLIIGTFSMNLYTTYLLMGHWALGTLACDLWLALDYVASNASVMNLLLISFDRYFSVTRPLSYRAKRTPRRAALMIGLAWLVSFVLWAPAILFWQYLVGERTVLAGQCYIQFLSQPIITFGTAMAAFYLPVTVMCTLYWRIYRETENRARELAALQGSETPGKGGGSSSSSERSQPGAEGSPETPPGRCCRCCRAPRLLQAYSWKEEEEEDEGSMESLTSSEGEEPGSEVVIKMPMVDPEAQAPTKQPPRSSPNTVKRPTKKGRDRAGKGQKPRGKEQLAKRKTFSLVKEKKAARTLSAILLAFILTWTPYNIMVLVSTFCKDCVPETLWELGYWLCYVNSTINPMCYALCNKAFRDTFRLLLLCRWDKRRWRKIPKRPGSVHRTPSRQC
Sequence of Beta-2 adrenergic receptor (Homo sapiens) (P07550 whole entry, looked up): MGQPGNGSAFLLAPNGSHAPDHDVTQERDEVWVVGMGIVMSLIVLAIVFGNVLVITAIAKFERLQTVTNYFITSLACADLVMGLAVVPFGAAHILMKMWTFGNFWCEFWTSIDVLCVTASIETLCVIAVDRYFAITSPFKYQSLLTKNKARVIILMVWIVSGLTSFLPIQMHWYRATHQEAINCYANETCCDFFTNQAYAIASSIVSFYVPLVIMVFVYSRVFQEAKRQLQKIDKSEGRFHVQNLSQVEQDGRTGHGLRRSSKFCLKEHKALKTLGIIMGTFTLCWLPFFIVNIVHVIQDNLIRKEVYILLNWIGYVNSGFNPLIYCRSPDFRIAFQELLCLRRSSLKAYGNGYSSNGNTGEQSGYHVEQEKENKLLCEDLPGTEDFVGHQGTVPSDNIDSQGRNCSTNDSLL
Sequence of Gonadotropin-releasing hormone receptor (Homo sapiens) (P30968 whole entry, looked up): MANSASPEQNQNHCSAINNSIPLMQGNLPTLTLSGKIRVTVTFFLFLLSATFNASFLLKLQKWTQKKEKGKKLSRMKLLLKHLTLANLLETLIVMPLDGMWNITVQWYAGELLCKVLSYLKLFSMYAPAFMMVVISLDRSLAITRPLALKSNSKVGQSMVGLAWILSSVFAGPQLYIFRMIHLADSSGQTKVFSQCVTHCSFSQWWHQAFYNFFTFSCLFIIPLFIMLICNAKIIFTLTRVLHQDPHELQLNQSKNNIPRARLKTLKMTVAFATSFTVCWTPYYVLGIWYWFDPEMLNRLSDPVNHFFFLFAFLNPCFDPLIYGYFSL

Take `CCCCC(CC)COC(=O)COc1ccc(Cl)cc1Cl` (configuration not stated): the Potency entry in assay [1], in [2], in assay [3], in [6], in assay [7] and in assay [8] was “inactive” throughout. Also, the Potency entry in assay [9], in assay [10], in [11], in assay [12], in [13] and in assay [14] was “inactive” in each case. Moreover, the Potency entry in [15], in [16] and in assay [17] was “inactive” in each case. Moreover, the result in assay [4] and in assay [5] was inactive.
Regarding `CN(C)CCCSc1ccccc1NC(=O)/C=C/c1ccccc1`, the Potency result in assay [1], in [2], in [3], in assay [6], in [7] and in assay [8] was “inactive” in each case. Also, the Potency entry in [9], in assay [18], in assay [12], in [13], in assay [19] and in [14] was “inactive” throughout. The Potency entry in assay [15] and in assay [16] was “inactive” throughout. Besides, the result in assay [4] and in [5] was inactive.
As for `C1OCOCO1`, the Potency result in [1], in assay [2], in assay [3], in assay [6], in assay [7] and in assay [8] was “inactive” in each case. Also, the Potency result in assay [18], in assay [10], in assay [11], in assay [12], in [19] and in [14] was “inactive” each time. Also, the Potency entry in assay [15], in [16] and in [17] was “inactive” each time. The result in assay [4] and in [5] was inactive.
Consider `CCC(CC)C(=O)O`, for which the Potency entry in assay [1], in assay [2], in assay [3], in assay [6], in [7] and in [8] was “inactive” each time. In addition, the Potency entry in [9], in [10], in assay [12], in assay [13], in assay [19] and in [14] was “inactive” throughout. The Potency entry in assay [15] and in assay [17] was “inactive” each time. The result in assay [4] and in assay [5] was inactive.
`CCNS(=O)(=O)c1ccc(C)cc1`: the Potency entry in assay [1], in [2], in assay [3], in assay [6], in assay [7] and in [8] was “inactive” throughout. In addition, the Potency result in assay [10], in [11], in assay [12], in assay [13], in assay [19] and in [14] was “inactive” throughout. Further, the Potency result in assay [15], in assay [16] and in assay [17] was “inactive” throughout. For the same compound, the outcome in [4] and in [5] was inactive.
For `C=C[Si](C)(C)Cl`, the activity change, negative = cytotoxicity in assay [1] was -0.368% [at 8.39 µM]; in [7] it was -13% [at 5.99 µM]; in assay [8] it was 8.84% [at 5.99 µM]; in assay [9] it was -0.14% [at 5.99 µM]. Further, the activity, positive = activation in assay [2] was -0.9% [at 8.39 µM]. Besides, the activity change in [3] is -0.471% [at 5.22 µM, hits give high values]. The activation in assay [4] was -1.18% [at 6.97 µM]; in [5], 0.126% [at 5.23 µM]; in assay [6], 0.959% [at 5.99 µM]; in assay [18], 0.341% [at 5.99 µM]; in assay [11], -0.8% [at 7.02 µM]; in [13], 0.156% [at 6.97 µM]. In addition, the activation in assay [19] was 0.4% [at 8.39 µM]; in [16], 0.612% [at 8.39 µM]. Moreover, the activity, negative = inhibition in [10] is -2.68% [at 5.62 µM]. In addition, the activity change, negative = inhibition in assay [14] was -10% [at 8.39 µM]; in [15] it was 2.31% [at 8.39 µM]; in assay [17] it was 6.57% [at 8.38 µM].
On to `CC(Oc1cc(Cl)ccc1Cl)C(=O)O` (configuration not stated), for which the Potency entry in [1], in assay [2], in assay [3], in [6], in assay [7] and in assay [8] was “inactive” each time. Further, the Potency entry in assay [18], in [10], in [11], in [13], in assay [15] and in [16] was “inactive” in each case. Besides, in assay [17], the Potency entry was “inactive”. Also, the outcome in assay [4] and in assay [5] was inactive.
Regarding `CN1CCC(=C2c3ccccc3CCc3sccc32)CC1`, the Potency entry in assay [1], in assay [2], in assay [3], in assay [6], in [7] and in assay [8] was “inactive” each time. Besides, the Potency entry in assay [18], in assay [19] and in [16] was “inactive” each time. Also, the outcome in assay [4] and in assay [5] was inactive. Moreover, the Potency was 11.6 nM (active) in assay [10], 14.5 nM (active) in [12] and 11900 nM (active) in assay [17].
Regarding `O=C(NCC1CN(c2ccc(N3CCOCC3=O)cc2)C(=O)O1)c1ccc(Cl)s1` (configuration not stated), the Potency entry in assay [1], in [2], in assay [3], in assay [6], in assay [7] and in assay [8] was “inactive” throughout. Besides, the Potency entry in assay [9], in [18], in assay [11], in assay [12], in assay [13] and in [14] was “inactive” each time. For the same compound, the Potency result in [15], in assay [16] and in assay [17] was “inactive” throughout. Also, the result in assay [4] and in assay [5] was inactive.
